Here are results for eight molecules from PubChem BioAssay (EPA / NIEHS).

The source made the active and inactive calls. Rule for the calls: active = hit-call score of the fitted dose curve at least 0.9, where 1 is the maximum; inactive = score below 0.9.

A short description of experiment [1]: BSK_LPS_PGE2: BioMAP Diversity Plus: LPS Assay for Prostaglandin E2 (PGE2) Biomarker Activity (AID 2283082).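 For AC50: secreted prostaglandin E2 measured by ELISA in LPS-stimulated co-culture.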 The note with it: primary human HUVEC with PBMC; actives raise or lower the signal. The procedure, abridged:
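HUVEC plus PBMC co-culture stimulated with LPS; secreted PGE2 quantified by ELISA 24 h after chemical dosing. Activity fitted bidirectionally against DMSO as negative control and baseline; parallel SRB total-protein staining served as cytotoxicity check.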

Read-out in experiment [2]: Tissue Factor, F3 (gene 2152)
Kind of experiment: BSK_LPS_TissueFactor: BioMAP Diversity Plus: LPS Assay for Tissue Factor Biomarker Activity (AID 2283084). Particulars: primary human HUVEC with PBMC; actives raise or lower the signal. Summed up: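 Human umbilical vein endothelial cells co-cultured with peripheral blood mononuclear cells were dosed and stimulated with LPS. Cell-surface CD142 was quantified by ELISA at 24 h. Activity was fitted bidirectionally against DMSO baseline.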

Read-out in experiment [3]: Vascular cell adhesion molecule 1 (VCAM1), VCAM1 (gene 7412)
Nature of the experiment: BSK_LPS_VCAM1: BioMAP Diversity Plus: LPS Assay for Vascular cell adhesion molecule 1 (VCAM1) Biomarker Activity (AID 2283086). Particulars: primary human HUVEC with PBMC; actives raise or lower the signal. The procedure, abridged: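 Human umbilical vein endothelial cells co-cultured with peripheral blood mononuclear cells under LPS stimulation were exposed to test chemical for 24 h. VCAM-1 levels were then measured by ELISA, with bidirectional curve fitting relative to DMSO as negative control and baseline.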

Read-out in the next experiment: CD38, CD38 (gene 952)
Nature of the experiment: BSK_SAg_CD38: BioMAP Diversity Plus: SAg Assay for CD38 Biomarker Activity (AID 2283087). Particulars: primary human HUVEC with PBMC; actives raise or lower the signal. The procedure, abridged: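 Fluorescence ELISA of cell-surface CD38 served as the read-out, with either increase or decrease fitted against DMSO controls. Cells were a human umbilical vein endothelium plus PBMC co-culture under SEB/TSST-1 stimulation, measured 24 h after dosing.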

Read-out in a further experiment: CD40, CD40 (gene 958)
Kind of experiment: BSK_SAg_CD40: BioMAP Diversity Plus: SAg Assay for CD40 Biomarker Activity (AID 2283088). The note with it: primary human HUVEC with PBMC; actives raise or lower the signal. Summed up: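 Human umbilical vein endothelial cells co-cultured with PBMC; CD40 levels measured by ELISA with fluorescence read-out 24 h after chemical dosing. Gain or loss of signal fitted bidirectionally against DMSO baseline.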

Read-out in the next experiment: CD69, CD69 (gene 969)
Nature of the experiment: BSK_SAg_CD69: BioMAP Diversity Plus: SAg Assay for CD69 Biomarker Activity (AID 2283089).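 For AC50: cell surface CD69 protein quantified by ELISA with fluorescence detection.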 The note with it: primary human HUVEC with PBMC; actives raise or lower the signal. Summed up: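 Endothelial/PBMC co-culture; chemical added; 24 h incubation; CD69 ELISA with fluorescence detection; bidirectional fit vs DMSO.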

Read-out in experiment [4]: Monocyte Chemoattractant Protein-1 (MCP1), CCL2 (gene 6347)
Kind of experiment: BSK_SAg_MCP1: BioMAP Diversity Plus: SAg Assay for Monocyte Chemoattractant Protein-1 (MCP1) Biomarker Activity (AID 2283090). Particulars: primary human HUVEC with PBMC; actives raise or lower the signal. Summed up:
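MCP-1 levels in the endothelial–PBMC SAg co-culture were quantified by ELISA at 24 h post-dosing; both increases and decreases versus DMSO scored. Cytotoxicity monitored by SRB total protein in parallel cultures.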

Read-out in experiment [5]: E-selectin (Homo sapiens) (UniProt P16581)
Nature of the experiment: BSK_SAg_Eselectin: BioMAP Diversity Plus: SAg Assay for Eselectin Biomarker Activity (AID 2283091). The note with it: primary human HUVEC with PBMC; actives raise or lower the signal. The procedure, abridged:
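HUVEC co-cultured with PBMC, compound dosed then read at 24 h; E-selectin measured by ELISA. Activity fitted bidirectionally against DMSO as negative control and baseline.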

Read-out in experiment [6]: Monokine induced gamma interferon (MIG), CXCL9 (gene 4283)
Kind of experiment: BSK_SAg_MIG: BioMAP Diversity Plus: SAg Assay for Monokine induced gamma interferon (MIG) Biomarker Activity (AID 2283092). Particulars: primary human HUVEC with PBMC; actives raise or lower the signal. The procedure, abridged: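 Measures CXCL9 protein by ELISA in a human vascular primary-cell co-culture (umbilical vein endothelium with PBMC) 24 h after chemical addition. Activity is scored up or down from the DMSO control.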

Experiment [7] is described as follows: BSK_SAg_PBMCCytotoxicity: PBMC Cytotoxicity Assessment in the BioMAP Diversity Plus: SAg Assay (AID 2283093).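 For AC50: PBMC superantigen activated with SEB plus TSST-1 one hour after compound addition.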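 Note: PBMC viability measured as Alamar Blue reduction fluorescence at 546/580 nm; fitted both ways against DMSO so a hit may be loss or gain of signal.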 The note with it: primary human HUVEC with PBMC. Summed up:
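HUVEC/PBMC co-culture; PBMC exposed to chemical 1 h before SEB and TSST-1 activation (20 ng/mL each), incubated 90 h, then Alamar Blue 6 h, fluorescence 546/580 nm. Bidirectional fit versus DMSO baseline.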

Read-out in experiment [8]: Interleukin-8 (IL8), CXCL8 (gene 3576)
Nature of the experiment: BSK_SAg_IL8: BioMAP Diversity Plus: SAg Assay for Interleukin-8 (IL8) Biomarker Activity (AID 2283094). The note with it: primary human HUVEC with PBMC; actives raise or lower the signal. Summed up:
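Human umbilical vein endothelial cells co-cultured with peripheral blood mononuclear cells; IL-8 measured by ELISA 24 h after chemical dosing. Bidirectional concentration-response fitting used DMSO as negative control and activity baseline.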

The nature of experiment [9]: BSK_SAg_Proliferation: Cell Proliferation Assessment in the BioMAP Diversity Plus: SAg Assay (AID 2283095).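 Note: relative cell number as total protein by SRB absorbance in sub-confluent culture.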 Particulars: primary human HUVEC with PBMC. The procedure, abridged:
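Human umbilical vein endothelial cells co-cultured with peripheral blood mononuclear cells; total protein measured by sulforhodamine B staining (0.1% SRB after 10% TCA fixation), absorbance at 560 nm, at 96 h. Bidirectional fit against DMSO baseline.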

Experiment [10] can be described thus: BSK_SAg_SRB: Viability Assessment in the BioMAP Diversity Plus: SAg Assay (AID 2283096).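 Note: cells read one day after compound addition; hits may be either gain or loss of signal compared with DMSO.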 The note with it: primary human HUVEC with PBMC. Summed up:
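Human umbilical vein endothelial cells co-cultured with PBMC, read 24 h after compound dosing. Total protein measured by sulforhodamine B staining (0.1% SRB after 10% TCA fixation, absorbance 560 nm); bidirectional fit versus DMSO baseline.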

Read-out in experiment [11]: Tumor necrosis factor (Homo sapiens) (UniProt P01375)
Nature of the experiment: BSK_LPS_TNFa: BioMAP Diversity Plus: LPS Assay for Tumour Necrosis Factor alpha (TNFa) Biomarker Activity (AID 2283085). Particulars: primary human HUVEC with PBMC; actives raise or lower the signal. Summed up: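 Human umbilical vein endothelial cells co-cultured with PBMC were exposed to test chemical and TNFa measured by ELISA 24 h after dosing. Bidirectional curve fitting was done relative to DMSO as negative control and baseline.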

Chain of E-selectin (Homo sapiens) (P16581 whole entry, looked up): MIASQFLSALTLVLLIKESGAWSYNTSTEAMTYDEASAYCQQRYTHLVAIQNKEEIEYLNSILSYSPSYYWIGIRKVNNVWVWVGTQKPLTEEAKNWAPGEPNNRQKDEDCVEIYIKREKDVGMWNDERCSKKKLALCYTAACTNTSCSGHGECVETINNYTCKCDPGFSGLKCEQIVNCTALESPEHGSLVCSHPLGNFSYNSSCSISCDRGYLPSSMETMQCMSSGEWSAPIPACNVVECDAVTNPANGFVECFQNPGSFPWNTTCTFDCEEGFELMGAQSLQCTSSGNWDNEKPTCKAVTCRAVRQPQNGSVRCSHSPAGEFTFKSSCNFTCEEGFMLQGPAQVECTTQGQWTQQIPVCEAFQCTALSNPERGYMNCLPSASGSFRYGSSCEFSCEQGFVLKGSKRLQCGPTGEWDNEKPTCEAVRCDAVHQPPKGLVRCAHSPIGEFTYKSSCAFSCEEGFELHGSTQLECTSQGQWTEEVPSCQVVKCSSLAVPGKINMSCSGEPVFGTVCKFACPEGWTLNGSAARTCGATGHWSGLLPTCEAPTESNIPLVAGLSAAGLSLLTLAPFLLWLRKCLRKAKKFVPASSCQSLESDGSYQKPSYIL
Chain of Tumor necrosis factor (Homo sapiens) (P01375 whole entry, looked up): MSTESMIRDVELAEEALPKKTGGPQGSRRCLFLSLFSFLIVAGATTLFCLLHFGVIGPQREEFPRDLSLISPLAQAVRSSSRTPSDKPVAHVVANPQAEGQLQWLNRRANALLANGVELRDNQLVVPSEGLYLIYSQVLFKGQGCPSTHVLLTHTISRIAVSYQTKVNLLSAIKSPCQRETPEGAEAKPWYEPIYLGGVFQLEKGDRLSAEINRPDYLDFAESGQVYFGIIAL

With `CS(=O)(=O)c1ccc(C2=C(c3ccccc3)C(=O)OC2)cc1`, the outcome in experiment [1] is “inactive”; in experiment [2], “inactive”; in experiment [3], “inactive”; in the experiment with CD38, CD38 (gene 952) it was “inactive”; in the experiment with CD40, CD40 (gene 958), “inactive”; with CD69, CD69 (gene 969), “inactive”. In addition, the result in experiment [4], in experiment [5], in [6], in [7], in experiment [8] and in experiment [9] was inactive. Further, in [10], the result was inactive.
With `Oc1c(Cl)cc(Cl)c(Cl)c1Cc1c(O)c(Cl)cc(Cl)c1Cl`, the outcome in experiment [1] was inactive. Besides, the AC50 (in general, the midpoint of the concentration-response curve, whichever way the signal moves) in experiment [2] was 27.7 µM (active); in experiment [3], 22.6 µM (active); with CD38, CD38 (gene 952), 2.31 µM (active); with CD40, CD40 (gene 958), 7.61 µM (active); in the experiment with CD69, CD69 (gene 969) it was 5.19 µM (active); in experiment [4], 5.46 µM (active). Besides, the AC50 in experiment [5] was 3.17 µM (active); in experiment [6], 8.51 µM (active); in experiment [7] it was 12.9 µM (active); in experiment [8], 4.7 µM (active); in experiment [9] it was 4.05 µM (active); in experiment [10] it was 15.6 µM (active).
As to `CCC(C)c1cc([N+](=O)[O-])cc([N+](=O)[O-])c1OC(=O)OC(C)C` (centres undefined), the concentration at half-maximal activity (AC50) in experiment [1] was 5.42 µM (active); in experiment [2], 16.2 µM (active); in [11], 31.8 µM (active); in experiment [3], 16.8 µM (active); in the experiment with CD38, CD38 (gene 952), 10.8 µM (active); with CD40, CD40 (gene 958) it was 9.34 µM (active). Besides, the AC50 in the experiment with CD69, CD69 (gene 969) is 8.7 µM (active); in experiment [4], 12.2 µM (active); in [5], 12.2 µM (active); in experiment [6], 9.7 µM (active); in [7] it was 28.3 µM (active); in experiment [9] it was 9.53 µM (active). The AC50 in experiment [10] was 20 µM (active). Further, the outcome in [8] was inactive.
Take `CSCCC=O`: the outcome in [1] was “inactive”; in [2], “inactive”; in [3], “inactive”; in the experiment with CD38, CD38 (gene 952), “inactive”; with CD40, CD40 (gene 958) it was “inactive”; with CD69, CD69 (gene 969) it was “inactive”. For the same molecule, the outcome in experiment [4], in [5], in [6], in [7], in [8] and in experiment [10] was inactive. Further, the concentration at half-maximal activity (AC50) in experiment [9] was 38.6 µM (active).
For `CN(C)C(=O)Nc1ccc(Oc2ccc(Cl)cc2)cc1`, the concentration at half-maximal activity (AC50) in experiment [1] is 5.86 µM (active). In addition, the outcome is “inactive” in experiment [2]; “inactive” in [3]; “inactive” with CD38, CD38 (gene 952); “inactive” in the experiment with CD40, CD40 (gene 958); “inactive” with CD69, CD69 (gene 969); “inactive” in [4]. Moreover, the outcome in experiment [5], in experiment [6], in [7], in experiment [8], in [9] and in [10] was inactive.
With `IC(I)I`, the outcome was “inactive” in experiment [1]; “inactive” in experiment [2]; “inactive” in experiment [3]; “inactive” with CD38, CD38 (gene 952); “inactive” with CD40, CD40 (gene 958); “inactive” with CD69, CD69 (gene 969). Besides, the outcome in experiment [4], in experiment [5], in experiment [6], in [7], in experiment [8] and in experiment [9] was inactive. For the same molecule, the outcome in experiment [10] was inactive.
Consider `CC(C)(N=C=O)c1cccc(C(C)(C)N=C=O)c1`, for which the outcome was “inactive” in experiment [1]; “inactive” in [2]; “inactive” in experiment [3]; “inactive” with CD38, CD38 (gene 952); “inactive” with CD40, CD40 (gene 958); “inactive” with CD69, CD69 (gene 969). Moreover, the result in experiment [4], in [5], in [6], in [8], in [9] and in experiment [10] was inactive.
As for `CC(C)(C)CC(C)(C)c1ccc(OCCOCC[N+](C)(C)Cc2ccccc2)cc1`, the outcome in experiment [1] was inactive. In addition, the AC50 in experiment [2] was 9.04 µM (active); in experiment [3], 9.18 µM (active); in the experiment with CD38, CD38 (gene 952) it was 5 µM (active); in the experiment with CD40, CD40 (gene 958) it was 5 µM (active); with CD69, CD69 (gene 969), 3.28 µM (active); in experiment [4] it was 5 µM (active). Further, the AC50 was 3.59 µM (active) in experiment [5]; 6.44 µM (active) in experiment [6]; 3.23 µM (active) in [7]; 2.46 µM (active) in experiment [8]; 0.773 µM (active) in experiment [9]; 8.46 µM (active) in experiment [10].
